Bioassay records (PubChem BioAssay)
Vaccinia Venus: qHTS for Stage-Specific Inhibitors of Vaccinia Orthopoxvirus: Venus Reporter Primary qHTS. Vaccinia virus Venus reporter expression, fluorescence. Potency, µM (top dose mostly 36.5 µM), for inactives: at the top dose activity change, negative = inhibition, hits mostly inhibitors. 0.46% of 330,000 active. AID 720580, 2013; calls by dose curve; tested in A549 cells; note: potency is the fitted concentration of half-maximal effect; nearly all actives have a fitted effect of over 30% in size
VACV mCherry inh: qHTS for Stage-Specific Inhibitors of Vaccinia Orthopoxvirus: mCherry Reporter Primary qHTS | Potency, µM (top dose mostly 36.5 µM), for inactives: at the highest dose activity change, negative = inhibition, most hits filed as inhibitors | Vaccinia virus mCherry reporter infection, fluorescence | AID 720579, 2013 | 0.63% of 310,000 active; calls by dose curve; tested in A549 cells; note: potency is the fitted concentration of half-maximal effect; nearly all actives have a fitted effect of over 35% in size
HCMV antiviral: qHTS Assay for inhibitors of the human cytomegalovirus (HCMV); HFF cells, HCMV-luciferase reporter, 72 h; active compounds read low; activity change, negative = inhibition, % at 57.5 µM; 4.5% of 410,000 active; AID 1259415, 2018; in the data active = activity change below about -60%; inconclusive = no clear call, values can overlap the other calls; inactive = above about -39%
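Steps: HFFs plated, 16 h 37C; compounds added; HCMV-luciferase added to MOI 1 PFU/cell; 72 h 37C; OneGlo reagent, 5 min room temperature; luminescence read, normalized to controls.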
HCV inhibitor: qHTS Assay for Inhibitors of Hepatitis C Virus (HCV); Huh7.5.1 HCVcc-Cre infection, luciferase reporter, 44 h; Potency, µM (series often up to 41.8 µM), for the others: at the highest dose activity change, negative = inhibition, usual class: inhibitors; 3.4% of 340,000 active; AID 651820, 2012; active = well fitted inhibition curve with a large enough effect; inconclusive = small, poorly fitted or top-dose-only effect, or another doubt; inactive = no such curve, though single readings can be large or run the other way; note: potency is the fitted concentration of half-maximal effect
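Reporter virus HCVcc-Cre (~0.5 moi) infects cells exposed to compound; seeding density 1,000 cells/well with 4 h settling beforehand. Luminescence, 15 sec read, taken 44 h post-infection following a 15 min RT substrate incubation.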
FMDV antiviral: High Throughput Screening for Foot and Mouth Disease Virus Antivirals | FMDV antiviral cell-based qHTS | Potency, µM (top dose mostly 57.9 µM), inactives show at the top dose activity change, negative = inhibition, usual class: inhibitors | 1.2% of 410,000 active | AID 1159524, 2015; calls by dose curve; tested in HEK293T cells; note: read-out not given here; potency is the fitted concentration of half-maximal effect; nearly all actives have a fitted effect of over 45% in size
* hit, by the source's call; i = inactive; u = inconclusive; x = no result shown; [ ] = dose if it differs, or a comment. Hits are enriched below; roughly 7.3% of the tested compounds scored in any of these assays. % is set by controls: 0 for no effect and ±100 for the full control effect.

SMILES	Vaccinia Venus	VACV mCherry inh	HCMV antiviral	HCV inhibitor	FMDV antiviral
CCOC(=O)c1c(-c2ccc(-c3ccccc3)cc2)csc1NC(=O)C1C2CCC(O2)C1C(=O)O (centres undefined)	-17%	-17%	1	-1%	0%
COc1ccc(C)cc1NC(=O)COC(=O)C1COc2ccccc2O1 (centres undefined)	x	x	-92*	0%	-7%
O=C(NCCCc1ccc(F)cc1)C1CCC(=O)N(CC2CCCCC2)C1 (centres undefined)	-28%	-12%	-1	-21%	-24%
O=C(Nc1ccc(OCC(F)(F)C(F)F)c(C(F)(F)F)c1)c1ccccc1	u	-25%	-39	10µM*	u
Cc1[nH]c2ccc(C(=O)OC(C)C(=O)NC3CCCCC3C)cc2c1C (centres undefined)	x	x	-36	22µM*	-10%
Cc1ccc(S(=O)(=O)N(C)c2ccc(C(=O)Nc3ccc(C)cn3)cc2)cc1	-8%	-10%	-37	5µM*	u
O=C(Nc1ccccc1)c1cc(C2CCCCN2C(=O)CCc2ccccc2)on1 (centres undefined)	-10%	14%	12	x	21%
Cc1cc(NC(=O)c2cc(-c3ccncc3)nc3ccccc23)ccc1Br	-19%	u	-14	8.9µM*	u
CC1=CC(O)C(O)C2(C)C1CC1OC(=O)CC3C(C)C(O)C(=O)C2C13CO (centres undefined)	6.3µM*	8.9µM*	x	u	-28%
CCOC(=O)C1=CC[C@@H](c2ccccc2)C(C#N)(C#N)[C@H]1/C=C/c1ccccc1	x	x	48	x	x
COc1ccc(C)cc1NCc1ccc([N+](=O)[O-])cc1	-4%	i	-15	u	-11%
CC(=O)NC1=NN(C(C)=O)C2(CCCCC2)S1	-10%	-11%	53	2.8µM*	x
C[C@@H]1CN([C@H](C)CO)C(=O)CCCn2nncc2CO[C@H]1CN(C)S(=O)(=O)c1ccc(C#N)cc1	4%	8%	-34	x	-20%
Cc1cc(C)cc(NC(=O)CSc2nc(=O)n3cc(C)ccc3n2)c1	-4%	-5%	u	-27%	-13%
N#CCCn1cc(/C=N/NC(N)=S)c(-c2ccccc2)n1	-21%	-25%	-3	9%	2%
COc1ccc(CNC(=O)c2ccc3ccccc3n2)cc1OC	-14%	-27%	u	10µM*	u
Cc1ccc(N2CCN(C(=O)Nc3cccc([N+](=O)[O-])c3)CC2C)cc1 (centres undefined)	-27%	-29%	-65*	-26%	u
Nc1nc(-c2ccccc2)cc(N2CCCCC2)n1	u	-23%	-63*	-21%	-4%
COc1ccccc1N(Cc1ccccc1)S(=O)(=O)c1cccc(C(=O)Nc2cccc(C)n2)c1	x	x	-28	10µM*	-3%
O=C(NC1CCCN(Cc2ccc(Cl)cc2)C1)c1cnc2ccccn2c1=O (centres undefined)	-23%	-17%	-65*	u	-29%
Cc1ccc(-n2ncc3c(SCc4cccc(C)c4)ncnc32)cc1	-7%	i	-3	-13%	8%
COCCNC(=O)c1ccc(-n2c(-c3ccccc3)cc3c2CCC(C)C3)cc1 (centres undefined)	u	u	-101*	x	0%
COCCCNC(=O)c1ccc2sc([C@@H]3O[C@H](CO)[C@H](O)[C@H](O)[C@H]3O)nc2c1	8%	18%	-8	x	-6%
COc1ccc(CNC(=O)C2(C)Cc3c(-c4ccc(N(C)C)cc4)ccnc3O2)cc1OC (centres undefined)	-9%	-20%	2	x	0%
Cn1ncc(Cl)c1C(=O)NCC1CCCO1 (centres undefined)	x	x	-13	6%	-21%
CCOC(=O)c1sc(NC(=O)C(C)Sc2nc(-c3ccccc3)cc(C(F)(F)F)n2)c(C(=O)OC)c1C (centres undefined)	-15%	-3%	-12	x	-13%
COCCNC(=O)c1ccc(C(=O)C(=O)c2ccccc2)cc1	-11%	i	-3	5%	0%
